Measured values reported in PubChem BioAssay AID1159580 (chemical genetic matrix, 2015).
Several values for one entry are separate records, joined by “and”; a condition that tells them apart may be missing. Identical values can stand only once. Hit rate of the full screen: of about 5,500 compounds, about 2,000 (36%) were called active. About 18% were inconclusive and are not listed. Cut-off read from the data, not from the text of the source: active = normalized growth mostly below about 0.91 (no sharp cut-off); inconclusive = no clear call, values can overlap the other calls; inactive = mostly above about 0.92. The list shows a part of the results. Some compounds were tested as several samples or in several runs, with calls that do not always agree.

Test: chemical genetic growth profiling, strain panel (AID 1159580);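 note: tested at 20 µM; growth read once vehicle control cultures reached saturation at 30 °C; 1 = growth at the plate median or of vehicle wells; lower values mean less growth of the strain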
Conditions: growth OD

Measured: normalized growth

Oc1ccc(O)cc1
0.989 (inactive) and 0.9 (active): S. cerevisiae deletion strains, locus YAL013W, strain DEP1, stronger effect = lower value
inactive: S. cerevisiae deletion strains, locus YAL040C, strain CLN3, stronger effect = lower value 1.1 | S. cerevisiae deletion strains, locus YBR229C, strain ROT2, stronger effect = lower value 1.02 | S. cerevisiae deletion strains, locus YCL029C, strain bik1, stronger effect = lower value 1.04 | S. cerevisiae deletion strains, locus YCL061C, strain MRC1 (second series), stronger effect = lower value 0.978 | S. cerevisiae deletion strains, locus YDL035C, strain GPR1, stronger effect = lower value 0.9 | S. cerevisiae deletion strains, locus YDL074C, strain BRE1, stronger effect = lower value 0.96 | S. cerevisiae deletion strains, locus YDL101C, strain DUN1, stronger effect = lower value 1.02 | S. cerevisiae deletion strains, locus YDL134C, strain PPH21, stronger effect = lower value 0.987 | S. cerevisiae deletion strains, locus YDL185W, strain tfp1, stronger effect = lower value 1.01 | S. cerevisiae deletion strains, locus YDL192W, strain arf1, stronger effect = lower value 1.02 | S. cerevisiae deletion strains, locus YDR101C, strain arx1, stronger effect = lower value 1.03 | S. cerevisiae deletion strains, locus YDR150W, strain NUM1, stronger effect = lower value 1.01 and 0.953 | S. cerevisiae deletion strains, locus YDR162C, strain NBP2, stronger effect = lower value 0.987 | S. cerevisiae deletion strains, locus YDR318W, strain mcm21, stronger effect = lower value 1 | S. cerevisiae deletion strains, locus YDR363W, strain ESC2, stronger effect = lower value 0.997 | S. cerevisiae deletion strains, locus YDR388W, stronger effect = lower value 0.999 | S. cerevisiae deletion strains, locus YDR502C, strain sam2, stronger effect = lower value 1.02 | S. cerevisiae deletion strains, locus YEL061C, strain CIN8, stronger effect = lower value 1.02 | S. cerevisiae deletion strains, locus YER002W, strain NOP16, stronger effect = lower value 1 | S. cerevisiae deletion strains, locus YER110C, stronger effect = lower value 1.04 | S. cerevisiae deletion strains, locus YER155C, strain BEM2, stronger effect = lower value 1.02 | S. cerevisiae deletion strains, locus YER167W, strain BCK2, stronger effect = lower value 0.926 | S. cerevisiae deletion strains, locus YGL078C, strain dbp3, stronger effect = lower value 1.03 | S. cerevisiae deletion strains, locus YGL086W, strain mad1, stronger effect = lower value 0.985 | S. cerevisiae deletion strains, locus YGL248W, strain PDE1, stronger effect = lower value 0.975 | S. cerevisiae deletion strains, locus YGR078C, strain PAC10, stronger effect = lower value 0.858 and 1.01 | S. cerevisiae deletion strains, locus YGR135W, strain pre9, stronger effect = lower value 0.964 | S. cerevisiae deletion strains, locus YHR030C, strain SLT2, stronger effect = lower value 1 and 1.03 | S. cerevisiae deletion strains, locus YHR079C, strain IRE1 (second series), stronger effect = lower value 1 | S. cerevisiae deletion strains, locus YHR079C, strain IRE1, stronger effect = lower value 1.05 | S. cerevisiae deletion strains, locus YHR094C, strain hxt1, stronger effect = lower value 1.01 | S. cerevisiae deletion strains, locus YHR129C, strain ARP1, stronger effect = lower value 1.01 | S. cerevisiae deletion strains, locus YHR200W, strain rpn10, stronger effect = lower value 1 | S. cerevisiae deletion strains, locus YIL066C, strain RNR3, stronger effect = lower value 0.993 | S. cerevisiae deletion strains, locus YIL073C, strain SPO22, stronger effect = lower value 0.82 | S. cerevisiae deletion strains, locus YIL125W, strain kgd1, stronger effect = lower value 1.03 | S. cerevisiae deletion strains, locus YIR030C, strain dcg1, stronger effect = lower value 1.06 | S. cerevisiae deletion strains, locus YJL095W, strain BCK1, stronger effect = lower value 0.968 and 1.01 | S. cerevisiae deletion strains, locus YJL134W, strain LCB3, stronger effect = lower value 1.02 | S. cerevisiae deletion strains, locus YJL168C, strain set2, stronger effect = lower value 1.02 | S. cerevisiae deletion strains, locus YJL187C, strain SWE1 (second series), stronger effect = lower value 1.01 | S. cerevisiae deletion strains, locus YJR043C, strain POL32, stronger effect = lower value 0.86 | S. cerevisiae deletion strains, locus YJR066W, strain TOR1, stronger effect = lower value 1.02 | S. cerevisiae deletion strains, locus YJR075W, strain HOC1, stronger effect = lower value 0.951 | S. cerevisiae deletion strains, locus YKL009W, strain mrt4, stronger effect = lower value 1.03 | S. cerevisiae deletion strains, locus YKL068W, stronger effect = lower value 1.01 | S. cerevisiae deletion strains, locus YKL085W, strain MDH1 (second series), stronger effect = lower value 1.02 | S. cerevisiae deletion strains, locus YKL085W, strain MDH1, stronger effect = lower value 1.02 | S. cerevisiae deletion strains, locus YKL190W, strain CNB1, stronger effect = lower value 1 | S. cerevisiae deletion strains, locus YKR001C, strain vps1, stronger effect = lower value 0.927 | S. cerevisiae deletion strains, locus YLR039C, strain RIC1, stronger effect = lower value 0.904 | S. cerevisiae deletion strains, locus YLR058C, strain SHM2, stronger effect = lower value 1.01 | S. cerevisiae deletion strains, locus YLR102C, strain apc9, stronger effect = lower value 1.03 | S. cerevisiae deletion strains, locus YLR113W, strain HOG1, stronger effect = lower value 1.04 | S. cerevisiae deletion strains, locus YLR262C, strain YPT6, stronger effect = lower value 0.843 | S. cerevisiae deletion strains, locus YLR268W, strain sec22, stronger effect = lower value 0.98 | S. cerevisiae deletion strains, locus YLR330W, strain CHS5, stronger effect = lower value 1.01 | S. cerevisiae deletion strains, locus YLR342W, strain FKS1 (second series), stronger effect = lower value 0.801 | S. cerevisiae deletion strains, locus YLR371W, strain rom2, stronger effect = lower value 1.03 | S. cerevisiae deletion strains, locus YLR418C, strain cdc73, stronger effect = lower value 0.845 | S. cerevisiae deletion strains, locus YML016C, strain PPZ1, stronger effect = lower value 1.01 | S. cerevisiae deletion strains, locus YML032C, strain rad52, stronger effect = lower value 0.937 | S. cerevisiae deletion strains, locus YML124C, strain tub3, stronger effect = lower value 1.03 | S. cerevisiae deletion strains, locus YMR078C, strain ctf18, stronger effect = lower value 1.04 | S. cerevisiae deletion strains, locus YMR223W, strain ubp8, stronger effect = lower value 0.996 | S. cerevisiae deletion strains, locus YMR263W, strain SAP30, stronger effect = lower value 0.989 | S. cerevisiae deletion strains, locus YMR307W, strain GAS1, stronger effect = lower value 0.716 and 0.967 | S. cerevisiae deletion strains, locus YNL067W, strain RPL9B, stronger effect = lower value 0.933 | S. cerevisiae deletion strains, locus YNL128W, strain TEP1, stronger effect = lower value 1.02 | S. cerevisiae deletion strains, locus YNL153C, strain GIM3, stronger effect = lower value 0.995 | S. cerevisiae deletion strains, locus YNL175C, strain NOP13, stronger effect = lower value 1 | S. cerevisiae deletion strains, locus YNL183C, strain NPR1, stronger effect = lower value 1.03 | S. cerevisiae deletion strains, locus YNL197C, strain WHI3, stronger effect = lower value 1.01 | S. cerevisiae deletion strains, locus YNL224C, strain SQS1, stronger effect = lower value 1.02 | S. cerevisiae deletion strains, locus YNL233W, strain BNI4, stronger effect = lower value 0.985 | S. cerevisiae deletion strains, locus YNL250W, strain rad50, stronger effect = lower value 1.03 | S. cerevisiae deletion strains, locus YNL271C, strain bni1, stronger effect = lower value 1.05 | S. cerevisiae deletion strains, locus YNL298W, strain CLA4, stronger effect = lower value 1.04 | S. cerevisiae deletion strains, locus YNL322C, strain KRE1, stronger effect = lower value 1.02 | S. cerevisiae deletion strains, locus YNR052C, strain pop2, stronger effect = lower value 1.04 | S. cerevisiae deletion strains, locus YOL006C, strain TOP1, stronger effect = lower value 0.636 | S. cerevisiae deletion strains, locus YOL012C, strain htz1 0.667 | S. cerevisiae deletion strains, locus YOL147C, strain pex11, stronger effect = lower value 1.03 | S. cerevisiae deletion strains, locus YOR061W, strain CKA2, stronger effect = lower value 1.01 | S. cerevisiae deletion strains, locus YOR069W, strain VPS5, stronger effect = lower value 1.01 | S. cerevisiae deletion strains, locus YOR083W, strain WHI5 (second series), stronger effect = lower value 0.893 | S. cerevisiae deletion strains, locus YOR136W, strain idh2, stronger effect = lower value 1.03 | S. cerevisiae deletion strains, locus YOR144C, strain elg1, stronger effect = lower value 1.02 | S. cerevisiae deletion strains, locus YOR184W, strain ser1, stronger effect = lower value 0.979 | S. cerevisiae deletion strains, locus YOR231W, strain MKK1, stronger effect = lower value 1.06 | S. cerevisiae deletion strains, locus YOR316C, strain cot1, stronger effect = lower value 1.03 | S. cerevisiae deletion strains, locus YPL055C, strain LGE1, stronger effect = lower value 0.851 | S. cerevisiae deletion strains, locus YPL241C, strain CIN2, stronger effect = lower value 1.01 and 1 | S. cerevisiae deletion strains, locus YPL256C, strain CLN2, stronger effect = lower value 1.08 | S. cerevisiae deletion strains, locus YPR119W, strain clb2, stronger effect = lower value 1.04 | S. cerevisiae deletion strains, locus YPR141C, strain kar3, stronger effect = lower value 1.03 | S. cerevisiae deletion strains, locus YPR163C, strain tif3, stronger effect = lower value 1 | S. cerevisiae deletion strains, locus YPR167C, strain met16, stronger effect = lower value 1.02 | S. cerevisiae deletion strains, strain wtn01, stronger effect = lower value 0.999 | S. cerevisiae strains, strain wild type, stronger effect = lower value 1.01
active: S. cerevisiae deletion strains, locus YBR021W, strain FUR4, stronger effect = lower value 0.688 | S. cerevisiae deletion strains, locus YGR229C, strain SMI1, stronger effect = lower value 0.637 | S. cerevisiae deletion strains, locus YGR252W, strain gcn5, stronger effect = lower value 0.765 | S. cerevisiae deletion strains, locus YNL307C, strain MCK1, stronger effect = lower value 0.794
